Results reported in PubChem BioAssay (NCATS).
Records with an inconclusive call do not appear. Calls of active or inactive are those of the source. The call rests on the fitted dose curve; in most records, active means well fitted curve in the direction sought with a large enough effect; inconclusive means small, poorly fitted or top-dose-only effect, or another doubt; inactive means no such curve, though single readings can be large; an effect the other way counts as inactive or inconclusive.

How the values were obtained:
[1] = qHTS Screen of the MIPE 4.0 Collection Against Ewings Sarcoma (RDES) (AID 1259252); further: nearly all actives have a fitted effect of over 35% in size; further: potency means the concentration at half of the fitted maximal effect;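 on viability (percent of control): 100% = DMSO-treated cells and 0% = medium-only wells without cells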
How it was run: (§1)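 Log-phase cells in RPMI with 5% FBS attached for 4 h, then received compounds as a titration for 48 h at 37C, 5% CO2. Viability was read by CellTiter-Glo luminescence and normalized to DMSO and no-cell wells.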

[2] = qHTS Screen of the MIPE 4.0 Collection Against Ewings Sarcoma (TC71) (AID 1259253); further: nearly all actives have a fitted effect of over 40% in size; further: potency means the concentration at half of the fitted maximal effect;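 on viability (% of DMSO): 100% = DMSO-treated cells and 0% = medium-only wells without cells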
How it was run: as §1

[3] = qHTS Screen of the MIPE 4.0 Collection Against Ewings Sarcoma (EW8) (AID 1259255); further: nearly all actives have a fitted effect of over 35% in size; further: potency means the concentration at half of the fitted maximal effect;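 on viability: 100% = DMSO-treated cells and 0% = medium-only wells without cells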
How it was run: as §1

[4] = qHTS Screen of the MIPE 4.0 Collection Against Ewings Sarcoma (TC32) (AID 1259256); further: nearly all actives have a fitted effect of over 45% in size; further: potency means the concentration at half of the fitted maximal effect;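 on viability (percent of control): 100% = DMSO-treated cells and 0% = medium-only wells without cells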
How it was run: as §1

[5] = qHTS assay to identify small molecule inhibitors of chordoma cells - UCH-1 (AID 1259355); further: on the % scale 0 is the no-effect control and ±100 the full control effect; nearly all actives have a fitted effect of over 55% in size
How it was run: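 Screening used approved and investigational drugs in 15-point titration against 800 seeded cells per well. A fixed combination of auranofin with camptothecin, doxorubicin, rubitecan and topotecan followed compound addition, and growth was scored by CellTiter-Glo after 48hr.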

[6] = qHTS assay to identify small molecule inhibitors of chordoma cells - UCH-2 (AID 1259356); further: series mostly up to about 46 µM; on the % scale 0 is the no-effect control and ±100 the full control effect
[7] = NS1 protein of Zika virus - qHTS assay to identify small molecule inhibitors in human HEK 293 cells (AID 1347053); further: nearly all actives have a fitted effect of over 55% in size; further: potency means the concentration at half of the fitted maximal effect;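 on activity change, negative = inhibition: series mostly up to about 46 µM; plate controls were infected untreated cells for no effect and uninfected cells for full effect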
How it was run: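 Readout was TR-FRET using paired anti-NS1 antibodies after 24 h infection of HEK 293 cells with ZIKV MR766 (MOI = 0.5). Compound preceded virus by 1 h; reduced signal reflects lower NS1 expression.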

[8] = Identifying Small Molecule Inhibitors of Pancreatic Cancer Stem Cells (A2780, Spheroid) (AID 1259357); settings: Potency: A2780 spheroid viability; further: potency means the concentration at half of the fitted maximal effect;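 further: spheroids pre-formed over 14 days in stem cell medium on hydrogel; compound exposure lasted 48 h before the ATP luminescence read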;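 on viability (percent of control): 100% = DMSO treated cells and 0% = wells without cells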
How it was run: (§2)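 Adherent (2D) versus sphere (3D) formats; spheres generated 14 d in SCM beforehand. Compound transferred by pin tool after 4 h, 48 h incubation, CellTiter-Glo endpoint.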

[9] = Identifying Small Molecule Inhibitors of Pancreatic Cancer Stem Cells (SN12C, Adherent) (AID 1259358);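 further: cell survival measured after 48 h of compound exposure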; further: potency means the concentration at half of the fitted maximal effect
How it was run: (§3)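 Spheroids grown 14 days in stem cell media on hydrogel-coated nonadherent plates; 2D lines seeded directly. Compounds added after 4 h attachment, 48 h at 37C, 5% CO2; CellTiter-Glo luminescence normalized to DMSO (no inhibition) and no-cell wells (full inhibition).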

[10] = Identifying Small Molecule Inhibitors of Pancreatic Cancer Stem Cells (SN12C, Spheroid) (AID 1259360); settings: Potency: SN12C spheroid viability; further: potency means the concentration at half of the fitted maximal effect
How it was run: as §2

[11] = Identifying Small Molecule Inhibitors of Pancreatic Cancer Stem Cells (Panc1, Adherent) (AID 1259362); settings: Potency: viability; further: potency means the concentration at half of the fitted maximal effect
How it was run: as §2

[12] = P-glycoprotein substrates identified in KB-8-5-11 adenocarcinoma cell line, qHTS therapeutic library screen (AID 1346987); further: nearly all actives have a fitted effect of over 65% in size; further: potency means the concentration at half of the fitted maximal effect
How it was run: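 In this qHTS, P-gp-rich KB-8-5-11 cells received library compounds across a concentration range. Viability was quantified by luminescence after 72 h at 37 degree C.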

[13] = P-glycoprotein substrates identified in KB-3-1 adenocarcinoma cell line, qHTS therapeutic library screen (AID 1346986); further: nearly all actives have a fitted effect of over 60% in size
How it was run: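 Viability by CellTiter-Glo after 72 h compound exposure at 37 degree C, 5% CO2. Cytotoxic call: curve class -1.1 to -2.4, maximum response >50%, AC50 < 10 uM, compared across KB-3-1 and P-gp-overexpressing KB-8-5-11.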

[14] = Identifying Small Molecule Inhibitors of Pancreatic Cancer Stem Cells (A278, Adherent) (AID 1259361); further: nearly all actives have a fitted effect of over 35% in size
How it was run: as §3

Nc1ccc(S(=O)(=O)Nc2ncccn2)cc1
inactive: Potency [1] | Potency [2] | Potency [3] | Potency [4] | Potency [5] | outcome [6] | Potency [7]

O=C(C=Cc1c(C(=O)O)[nH]c2cc(Cl)cc(Cl)c12)Nc1ccccc1
inactive: Potency [1] | Potency [2] | Potency [3] | Potency [4] | Potency [8] | Potency [9] | Potency [10] | Potency [11] | Potency [12] | Potency [7]

O=c1[nH]c(=O)n(C2CCCO2)cc1F (stereo not given)
inactive: Potency [1] | Potency [2] | Potency [3] | Potency [4] | Potency [5] | outcome [6] | Potency [13] | Potency [12] | Potency [7]

CCC1=C[C@@H]2CN(C1)Cc1c([nH]c3ccccc13)[C@@](C(=O)OC)(c1cc3c(cc1OC)N(C)[C@@H]1[C@@](O)(C(=O)OC)[C@H](OC(C)=O)[C@]4(CC)C=CCN5CC[C@]31[C@@H]54)C2
active: Potency [1] 0.0148 µM | Potency [2] 0.166 µM | Potency [3] 0.0066 µM | Potency [7] 4.18 µM
inactive: Potency [4] | outcome [6]

CN1c2cc(O)c(N=NC(N)=O)cc2CC1S(=O)(=O)O (stereo not given)
inactive: Potency [1] | Potency [2] | Potency [3] | Potency [4] | Potency [5] | outcome [6] | Potency [13] | Potency [12] | Potency [7]

C1=CCOCc2cc(ccc2OCCN2CCCC2)Nc2nccc(n2)-c2cccc(c2)OCC1
inactive: Potency [10]
active: Potency [1] 5.9 µM | Potency [2] 4.69 µM | Potency [3] 6.62 µM | Potency [4] 7.43 µM | Potency [8] 3.32 µM | IC50 (viability decrease) [14] 2.09 µM | Potency [11] 1.87 µM | Potency [7] 4.18 µM

NC1(Cc2ccc(Cl)cc2)CCN(c2ncnc3[nH]ccc23)CC1
active: Potency [1] 16.6 µM | Potency [2] 18.7 µM | Potency [3] 16.6 µM | Potency [4] 16.6 µM

COc1ccc(CC2c3cc(OC)c(OC)cc3CC[N+]2(C)CCC(=O)OCCCCCOC(=O)CC[N+]2(C)CCc3cc(OC)c(OC)cc3C2Cc2ccc(OC)c(OC)c2)cc1OC (stereo not given)
inactive: viability (percent of control) [1] 121% [at 5.15 µM] | viability (% of DMSO) [2] 110% [at 5.15 µM] | viability [3] 117% [at 5.15 µM] | viability (percent of control) [4] 123% [at 5.15 µM] | outcome [6] | Potency [12] | activity change, negative = inhibition [7] -9.69% [at 9.2 µM]

COc1cc(C(=O)N2CCC(N3CCN(C)CC3)CC2)ccc1Nc1ncc2c(n1)N(C)c1ccccc1C(=O)N2C
active: Potency [1] 13.2 µM | Potency [2] 4.69 µM | Potency [3] 9.35 µM | Potency [4] 4.18 µM

C=CC(=O)Nc1cc2c(Nc3ccc(F)c(Cl)c3)ncnc2cc1OCCCN1CCOCC1
inactive: Potency [13]
active: Potency [1] 20.9 µM | Potency [2] 14.8 µM | Potency [3] 16.6 µM | Potency [4] 14.8 µM | Potency [8] 23.5 µM | Potency [10] 20.9 µM | IC50 (viability decrease) [14] 16.6 µM | Potency [12] 18.4 µM

CC1=C(CO)C(=O)O[C@@H]([C@@H](C)[C@H]2CC[C@H]3[C@@H]4C[C@H]5O[C@]56[C@@H](O)C=CC(=O)[C@]6(C)[C@@H]4CC[C@]23C)C1
active: Potency [1] 0.526 µM | Potency [2] 0.526 µM | Potency [3] 0.264 µM | Potency [4] 0.209 µM | Potency [8] 0.935 µM | Potency [9] 5.26 µM | Potency [10] 1.66 µM | IC50 (viability decrease) [14] 0.662 µM | Potency [11] 2.96 µM | Potency [12] 1.18 µM | Potency [7] 1.48 µM

C=CC(=O)N1CCC[C@@H](n2nc(-c3ccc(Oc4ccccc4)cc3)c3c(N)ncnc32)C1
inactive: Potency [8]
active: Potency [1] 20.9 µM | Potency [2] 29.6 µM | Potency [3] 23.5 µM | Potency [4] 18.7 µM

COc1cc(C(=O)NS(=O)(=O)c2ccccc2C)ccc1Cc1cn(C)c2ccc(NC(=O)OC3CCCC3)cc12
active: Potency [1] 23.5 µM | Potency [2] 23.5 µM | Potency [3] 16.6 µM | Potency [4] 18.7 µM
inactive: Potency [5] | outcome [6] | Potency [12] | Potency [7]

CN(C)CCCN=c1c2ccccc2n(C)c2[nH]c(=O)n(C)c(=O)c12
inactive: Potency [8] | Potency [10]
active: Potency [1] 2.64 µM | Potency [2] 10.5 µM | Potency [3] 1.18 µM | Potency [4] 2.96 µM | Potency [9] 20.9 µM | IC50 (viability decrease) [14] 11.8 µM

COc1c(N2C[C@@H]3CCCN[C@H]3C2)c(F)cc2c(=O)c(C(=O)O)cn(C3CC3)c12
inactive: Potency [1] | Potency [2] | Potency [3] | Potency [4] | Potency [5] | outcome [6] | Potency [7]

CC=CC1=C(C(=O)O)N2C(=O)[C@H](NC(=O)[C@H](N)c3ccc(O)cc3)[C@@H]2SC1
inactive: Potency [1] | Potency [2] | Potency [3] | Potency [4] | Potency [5] | outcome [6] | Potency [12]
